Test [1] can be described thus: compounds binding Alexa647 anti-His antibody – biochemical, small-molecule microarray, 635 nm fluorescence, artefact control for SMM control protein annotation, primary screen (AID 1128).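 Also: score merges feature fluorescence with signal-to-noise for each printed compound spot.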 The settings on record: higher = more signal.
The test system of test [2] is Human papillomavirus type 1a E7 protein (residues 1-88). Kind of test: HPV1a E7 small-molecule binders, primary screen, biochemical, small-molecule microarray, residues 1-88, 635 nm (AID 1129). The settings on record: small-molecule microarray binding, fluorescence 635 nm; higher = more signal.
The target in test [3] is Focal adhesion kinase 1 (Homo sapiens) (UniProt Q05397). As to the kind of experiment: PTK2 protein binding on printed compound slides – biochemical, small-molecule microarray, 635/667 nm fluorescence, BSA, DTT, primary screen (AID 1130).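 Also: composite of spot emission at 667 nm and signal to noise over triplicate slides.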 As to conditions: 635 nm fluorescence, higher = more signal.
Sequence of Focal adhesion kinase 1 (Homo sapiens) (Q05397 whole entry, looked up): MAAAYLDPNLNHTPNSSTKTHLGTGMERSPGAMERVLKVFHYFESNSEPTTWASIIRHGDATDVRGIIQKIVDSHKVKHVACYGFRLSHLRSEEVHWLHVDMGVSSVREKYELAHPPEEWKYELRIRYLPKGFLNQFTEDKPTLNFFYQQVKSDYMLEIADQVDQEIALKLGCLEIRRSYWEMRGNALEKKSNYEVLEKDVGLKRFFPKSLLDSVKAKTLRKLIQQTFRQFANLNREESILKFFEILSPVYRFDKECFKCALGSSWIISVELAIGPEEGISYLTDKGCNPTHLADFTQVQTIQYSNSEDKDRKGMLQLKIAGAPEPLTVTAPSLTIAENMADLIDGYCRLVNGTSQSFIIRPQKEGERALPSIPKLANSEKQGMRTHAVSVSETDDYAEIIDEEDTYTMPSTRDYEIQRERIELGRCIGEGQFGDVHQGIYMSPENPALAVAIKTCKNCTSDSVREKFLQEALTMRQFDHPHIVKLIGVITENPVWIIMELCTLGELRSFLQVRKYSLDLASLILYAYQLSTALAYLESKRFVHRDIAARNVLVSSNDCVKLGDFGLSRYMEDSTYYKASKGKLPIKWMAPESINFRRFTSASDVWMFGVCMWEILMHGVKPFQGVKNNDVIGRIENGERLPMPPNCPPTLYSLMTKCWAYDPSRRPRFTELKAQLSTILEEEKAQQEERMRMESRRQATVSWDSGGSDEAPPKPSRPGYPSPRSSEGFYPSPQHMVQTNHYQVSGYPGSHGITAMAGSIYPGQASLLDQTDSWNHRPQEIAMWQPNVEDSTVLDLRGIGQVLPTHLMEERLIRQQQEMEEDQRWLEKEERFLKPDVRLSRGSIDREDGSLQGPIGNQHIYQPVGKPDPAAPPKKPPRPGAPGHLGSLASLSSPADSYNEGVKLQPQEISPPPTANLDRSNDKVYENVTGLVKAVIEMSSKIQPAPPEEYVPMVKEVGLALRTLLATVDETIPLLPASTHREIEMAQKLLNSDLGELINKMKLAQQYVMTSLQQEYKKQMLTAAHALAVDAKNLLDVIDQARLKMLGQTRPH
For test [4], the system named is Fibrinogen (Alexa647-labelled). As to the kind of experiment: Alexa647-fibrinogen binding to printed small molecules – biochemical, small-molecule microarray, 635/667 nm fluorescence, artefact control for SMM control-protein annotation, profiling panel (AID 1131).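 Also: z-score merges 667 nm fluorescence with per-spot signal-to-noise over triplicate slides.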 As to conditions: fibrinogen-A647 binding fluorescence, higher = more signal.
The target of test [5] is Follistatin (Homo sapiens) (UniProt P19883). Kind of test: FST protein binding to printed compounds – biochemical, small-molecule microarray, 635/667 nm fluorescence, primary screen (AID 1132). The settings on record: 635 nm fluorescence, higher = more signal.
Sequence of Follistatin (Homo sapiens) (P19883 whole entry, looked up): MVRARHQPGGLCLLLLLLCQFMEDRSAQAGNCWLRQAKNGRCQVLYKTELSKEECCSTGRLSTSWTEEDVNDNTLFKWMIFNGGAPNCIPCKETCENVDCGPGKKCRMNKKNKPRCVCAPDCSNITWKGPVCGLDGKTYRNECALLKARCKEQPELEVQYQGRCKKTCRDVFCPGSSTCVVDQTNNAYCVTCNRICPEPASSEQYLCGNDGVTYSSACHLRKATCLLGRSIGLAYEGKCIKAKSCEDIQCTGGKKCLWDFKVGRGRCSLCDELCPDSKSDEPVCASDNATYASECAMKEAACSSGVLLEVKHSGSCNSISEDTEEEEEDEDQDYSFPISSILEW
The target of test [6] is Fibroblast growth factor 2 (Homo sapiens) (UniProt P09038). Kind of test: basic fibroblast growth factor binding to printed compounds – biochemical, small-molecule microarray, 635/667 nm fluorescence, primary screen (AID 1133). As to conditions: FGF2, fluorescence 635/667, higher = more signal.
Sequence of Fibroblast growth factor 2 (Homo sapiens) (P09038 whole entry, looked up): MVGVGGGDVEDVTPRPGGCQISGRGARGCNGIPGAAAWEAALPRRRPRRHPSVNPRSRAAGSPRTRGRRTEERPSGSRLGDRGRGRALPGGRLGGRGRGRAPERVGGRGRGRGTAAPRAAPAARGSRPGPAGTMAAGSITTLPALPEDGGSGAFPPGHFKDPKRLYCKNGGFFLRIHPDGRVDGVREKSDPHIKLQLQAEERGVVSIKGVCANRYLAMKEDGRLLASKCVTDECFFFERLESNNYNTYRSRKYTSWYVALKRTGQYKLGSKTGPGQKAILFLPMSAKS
Test [7] in a line: JC-1 mitochondrial potential readout, lung cancer cells – cell-based, A549, JC-1 fluorescence, basal, 24 h, 100 nL, profiling panel (AID 1138).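 Also: A549 lung adenocarcinoma cells under basal conditions with no added stimulus; test concentration not given here.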 The settings on record: higher = more signal.
A further test relates to Lefty1. Kind of test: Lefty1 protein binding to printed compounds – biochemical, small-molecule microarray, 635/667 nm fluorescence, primary screen (AID 1139). As to conditions: fluorescence 635/667, higher = more signal.
Test [8] concerns wheat germ agglutinin (Triticum aestivum), Alexa647-labelled. Kind of test: Alexa647-WGA lectin binding to printed small molecules – biochemical, small-molecule microarray, 635/667 nm fluorescence, artefact control for SMM control-protein annotation, profiling panel (AID 1140).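 Also: score merges 667 nm feature emission with signal to noise over triplicate slides.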 As to conditions: WGA-A647 binding, 635 nm fluorescence, higher = more signal.
For test [9], the target named is Luciferin 4-monooxygenase (Photinus pyralis) (UniProt P08659). Kind of test: inhibition of purified Photinus pyralis luciferase – biochemical, luminescence, purified enzyme, 2006 set, primary screen (AID 1141).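 Also: cell-free assay with purified firefly luciferase at 100 ng per well in PBS; test concentration not given here.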 As to conditions: purified firefly luciferase, SteadyGlo luminescence, 30 min; higher = more signal, called active from +8 up or from −8 down.
Sequence of Luciferin 4-monooxygenase (Photinus pyralis) (P08659 whole entry, looked up): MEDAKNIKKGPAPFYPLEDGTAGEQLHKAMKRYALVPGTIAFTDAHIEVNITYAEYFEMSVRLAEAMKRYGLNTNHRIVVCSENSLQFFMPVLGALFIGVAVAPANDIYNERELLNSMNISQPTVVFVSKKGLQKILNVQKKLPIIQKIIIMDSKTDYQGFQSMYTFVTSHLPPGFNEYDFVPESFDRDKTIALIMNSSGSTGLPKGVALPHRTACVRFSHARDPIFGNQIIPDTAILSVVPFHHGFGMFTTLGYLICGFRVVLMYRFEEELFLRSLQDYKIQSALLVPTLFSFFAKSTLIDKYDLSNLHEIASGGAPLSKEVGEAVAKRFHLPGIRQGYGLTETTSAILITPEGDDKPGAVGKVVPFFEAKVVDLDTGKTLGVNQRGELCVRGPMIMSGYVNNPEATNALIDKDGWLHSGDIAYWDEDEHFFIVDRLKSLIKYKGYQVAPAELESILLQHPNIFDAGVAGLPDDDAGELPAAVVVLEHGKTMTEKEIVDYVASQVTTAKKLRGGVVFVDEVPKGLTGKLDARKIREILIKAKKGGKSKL
Test [10] deals with Wnt5a (protein binding on small-molecule microarray). As to the kind of experiment: small molecules binding Wnt5a protein – biophysical, small-molecule microarray, 635/667 nm fluorescence, primary screen (AID 1142).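 Also: fluorescence read at 667 nm with signal to noise per printed feature.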 The settings on record: 635 nm fluorescence, higher = more signal.
Test [11] is described as follows: ATP-based viability of Huh7 replicon cells – cell-based, CellTiter-Glo luminescence, basal, 48 h, cytotoxicity control for HCV replication inhibitor project, primary screen (AID 1143).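 Also: Huh7 hepatoma cells carrying a hepatitis C replication reporter with no stimulus; test concentration not given here.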 The settings on record: higher = more signal, called active from +8 up or from −8 down. (In general: In antiviral work, replicon cells carry a viral genome segment that copies itself.)

Test [12] is described as follows: Pseudomonas biofilm growth suppression – PAO1 strain, BacTiter-Glo luminescence, LB-PBS, primary screen (AID 1144). As to conditions: P. aeruginosa PAO1 biofilm, 12 h, higher = more signal.
The nature of test [13]: basal CRE-LacZ reporter activity in PC12 – cell-based, unstimulated, primary screen (AID 1145). As to conditions: no forskolin, luminescence, 4.5 h, higher = more signal, called active from +8 up or from −8 down.
Test [14] can be described thus: forskolin-driven CRE-LacZ activity in PC12 – cell-based, CRE-LacZ reporter, forskolin-stimulated, primary screen (AID 1146).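 Also: PC12 cells with 6xCRE LacZ reporter stimulated by forskolin 10 µM; beta-galactosidase reporter signal reflecting CREB driven transcription.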 The settings on record: luminescence, 4.5 h, higher = more signal, called active from +8 up or from −8 down.
Test [15] deals with Streptavidin (Streptomyces avidinii) (UniProt P22629). Kind of test: compounds binding control protein streptavidin – biophysical, small-molecule microarray, 635/667 nm fluorescence, artefact control for SMM compound annotation, primary screen (AID 1147).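 Also: signal reflects streptavidin binding to arrayed compounds as a control protein.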 The settings on record: higher = more signal.
Sequence of Streptavidin (Streptomyces avidinii) (P22629 whole entry, looked up): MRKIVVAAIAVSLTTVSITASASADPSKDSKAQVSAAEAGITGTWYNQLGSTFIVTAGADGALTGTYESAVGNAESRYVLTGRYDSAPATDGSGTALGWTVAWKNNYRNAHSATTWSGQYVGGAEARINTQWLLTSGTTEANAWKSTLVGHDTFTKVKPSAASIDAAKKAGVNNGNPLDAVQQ
Test [16] is described as follows: probe aInhba binding on compound microarray – biochemical, small-molecule microarray, 635/667 nm fluorescence, primary screen (AID 1148).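 Also: score merges 667nm spot fluorescence with signal-to-noise for antibody binding to printed compounds.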 As to conditions: higher = more signal.
The target of test [17] is Torsin-1A (Homo sapiens) (UniProt O14656). As to the kind of experiment: TOR1A wild-type binding on microarray – cell lysate, small-molecule microarray, lysate, 635/667 nm, primary screen (AID 1149). As to conditions: COS7 hTOR1A-WT lysate, 635 nm fluorescence, higher = more signal.
Sequence of Torsin-1A (Homo sapiens) (O14656 whole entry, looked up): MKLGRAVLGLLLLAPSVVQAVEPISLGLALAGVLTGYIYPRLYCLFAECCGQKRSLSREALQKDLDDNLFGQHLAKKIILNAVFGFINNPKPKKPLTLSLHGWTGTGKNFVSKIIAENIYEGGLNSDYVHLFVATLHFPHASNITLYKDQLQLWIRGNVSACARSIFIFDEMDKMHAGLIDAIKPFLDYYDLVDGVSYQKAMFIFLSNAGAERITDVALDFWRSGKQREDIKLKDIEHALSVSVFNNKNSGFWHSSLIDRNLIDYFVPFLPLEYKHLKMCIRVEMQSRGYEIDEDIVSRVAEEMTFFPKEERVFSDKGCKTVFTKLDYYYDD
Test [18] has the same target. Kind of test: torsin A mutant lysate binding on microarrays – cell lysate, small-molecule microarray, COS7 lysate, 635/667 nm fluorescence, primary screen (AID 1150).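 Also: score pools 667 nm emission and signal to noise measuring lysate protein binding.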 As to conditions: COS7 hTOR1A mutant lysate, 635 nm fluorescence, higher = more signal.
The subject of test [19] is Sonic hedgehog protein (Shh). Kind of test: Sonic hedgehog microarray binding compounds – biochemical, small-molecule microarray, 635/667 nm fluorescence, primary screen (AID 1151).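 Also: Shh protein binding to compounds spotted on small-molecule microarray slides; score combines spot fluorescence intensity with signal-to-noise across triplicate slides.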 As to conditions: 635 nm fluorescence, higher = more signal.

Structures are written as SMILES. Calls of active or inactive are those of the source. Unless noted, no rule for the calls is given here.

Turning to `O=c1n(Cc2cc3c(cc2Cl)OCO3)c(=O)n2n1CC[C@@H]1C(=NOCc3ccccc3)[C@H]3O[C@H]3[C@@H](O)[C@@H]12`, the composite z-score was 0.559 in test [1]; 0.459 in [2]; -0.0758 in test [3]; 0.623 in test [4]; 0.444 in test [5]; 0.784 in [6]. Besides, the composite z-score in the test with Lefty1 is 0.716; in test [8], 0.125; in test [10], 0.141; in test [15], 0.767; in test [16], -0.0509; with Torsin-1A (Homo sapiens) [17] it was 0.582. The composite z-score turned out to be 0.223 in the test with Torsin-1A (Homo sapiens) [18] and 0.365 in test [19]. Further, the z-score in test [7] was 0.679; in test [9], -1.8 (inactive); in test [11], -0.742 (inactive); in test [12] it was 0.692 (inactive); in test [13], 0.16 (inactive); in test [14] it was 1.87 (inactive).
With `CCOC(=O)[C@H](Cc1ccccc1)NC(=O)OC1CC(CCC2CC(CC)=NO2)OC2(CCCC(COC(=O)NCCC(C)C)O2)C1` (stereo not given in full), the composite z-score worked out at 0.272 in test [1]; 0.55 in test [2]; 0.271 in test [3]; 0.305 in test [4]; 0.0871 in [5]; 0.342 in test [6]. The composite z-score was -0.033 in the test on Lefty1; 0.668 in test [8]; 0.0453 in [10]; 0.851 in test [15]; -0.154 in test [16]; -0.182 in the test with Torsin-1A (Homo sapiens) [17]. For the same compound, the results for the composite z-score (with Torsin-1A (Homo sapiens) [18]; in [19]) were 0.225 and 0.135, respectively. The z-score was -0.0991 in [7]; 0.772 (inactive) in [9]; -0.24 (inactive) in test [11]; 0.636 (inactive) in [12]; 0.105 (inactive) in test [13]; 0.703 (inactive) in test [14].
With `CCOC(=O)[C@H](CC(C)C)NC(=O)CCC1CC(OC(=O)NCc2cccc3ccccc23)CC2(CCCC(COC(=O)NCCC(C)C)O2)O1` (stereo not given in full), the composite z-score in test [1] was -0.121; in [2] it was 0.572; in test [3], -0.394; in test [4] it was 0.123; in test [5], 0.364; in test [6], 0.92. Besides, the composite z-score with Lefty1 was 0.606; in test [8] it was 0.0877; in [10] it was 0.0463; in [15] it was -0.589; in [16], -0.0736; with Torsin-1A (Homo sapiens) [17], -0.0418. Besides, the values for the composite z-score (with Torsin-1A (Homo sapiens) [18]; in [19]) were 0.185 and 0.784, respectively. For the same compound, the z-score in test [7] is 0.652; in test [9] it was -0.0038 (inactive); in [11], -2.6 (inactive); in test [12] it was -1.52 (inactive); in [13], 0.563 (inactive); in test [14], -0.535 (inactive).
`COC(=O)[C@H](C)NC(=O)CCC1CC(OC(=O)NCc2cccc3ccccc23)CC2(CCCC(COC(=O)NCC(c3ccccc3)c3ccccc3)O2)O1` (stereo not given in full): the composite z-score in [1] was determined as 1.04; in test [2] it was 1.15; in test [3] it was 0.713; in [4] it was 0.665; in test [5], 0.376; in [6], 0.227. In addition, the composite z-score was 0.554 in the test with Lefty1; 0.661 in [8]; 0.345 in test [10]; -0.244 in test [15]; -0.11 in test [16]; 0.113 with Torsin-1A (Homo sapiens) [17]. The composite z-score with Torsin-1A (Homo sapiens) [18] worked out at 0.452; in test [19] it was 0.759. Also, the z-score is 1.17 in [7]; 1.22 (inactive) in test [9]; -0.145 (inactive) in test [11]; -0.155 (inactive) in test [12]; -0.437 (inactive) in test [13]; 2.17 (inactive) in test [14].
For `C[C@H]1CC[C@H]2C(=O)OC(CO)CN2[C@@H]1c1ccc(Br)cc1` (stereo not given in full), the composite z-score in [1] was 0.58; in [2] it was -0.805; in [3], -0.442; in test [4] it was 0.276; in [5] it was 0.124; in test [6] it was -0.153. Also, the composite z-score in the test with Lefty1 was -0.0811; in test [8], 0.162; in test [10] it was 0.0096; in test [15], -0.281; in test [16] it was -0.253; in the test with Torsin-1A (Homo sapiens) [17] it was 0.21. Further, the values for the composite z-score (with Torsin-1A (Homo sapiens) [18]; in test [19]) were 0.002 and 0.661, respectively. The z-score in [7] is -0.486; in test [9], -0.0741 (inactive); in test [11], 0.131 (inactive); in test [12], -1.21 (inactive); in [13] it was -0.527 (inactive); in [14] it was -1.43 (inactive).
